Data: ChEMBL document CHEMBL2218924, “A broad activity screen in support of a chemogenomic map for kinase signalling research and drug discovery” (Biochem J, 2013)

How the values were obtained:
[1] = target: MAP kinase-activated protein kinase 2 (Homo sapiens) (UniProt P49137); conditions: at 10 µM
[2] = target: MAP kinase-activated protein kinase 3 (Homo sapiens) (UniProt Q16644); conditions: at 10 µM
[3] = target: Serine/threonine-protein kinase MARK1 (Homo sapiens) (UniProt Q9P0L2); conditions: at 1 µM
Serine/threonine-protein kinase MARK1 (Homo sapiens), sequence (Q9P0L2 whole entry, looked up): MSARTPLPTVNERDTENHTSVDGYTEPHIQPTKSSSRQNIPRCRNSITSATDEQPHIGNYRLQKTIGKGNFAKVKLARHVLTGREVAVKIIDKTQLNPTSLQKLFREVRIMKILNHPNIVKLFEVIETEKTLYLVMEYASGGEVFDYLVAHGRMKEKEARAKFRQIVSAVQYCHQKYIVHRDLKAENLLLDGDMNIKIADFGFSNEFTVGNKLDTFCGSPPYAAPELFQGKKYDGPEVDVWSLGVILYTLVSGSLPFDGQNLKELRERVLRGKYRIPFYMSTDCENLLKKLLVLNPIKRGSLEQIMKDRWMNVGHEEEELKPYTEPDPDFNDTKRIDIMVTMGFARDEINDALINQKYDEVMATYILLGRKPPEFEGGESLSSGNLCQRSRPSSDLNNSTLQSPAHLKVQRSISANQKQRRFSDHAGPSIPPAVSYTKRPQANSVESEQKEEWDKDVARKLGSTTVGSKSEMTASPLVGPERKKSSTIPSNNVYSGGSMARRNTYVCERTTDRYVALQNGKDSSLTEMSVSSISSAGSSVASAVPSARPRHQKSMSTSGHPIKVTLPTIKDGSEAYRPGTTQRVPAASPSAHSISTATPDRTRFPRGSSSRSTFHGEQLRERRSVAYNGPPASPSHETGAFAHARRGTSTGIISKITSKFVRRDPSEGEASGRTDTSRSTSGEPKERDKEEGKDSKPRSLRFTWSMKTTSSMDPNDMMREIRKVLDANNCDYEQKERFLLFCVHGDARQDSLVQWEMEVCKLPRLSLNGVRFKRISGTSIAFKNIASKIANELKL

[4] = target: Serine/threonine-protein kinase MARK1 (Homo sapiens) (UniProt Q9P0L2); conditions: at 10 µM
[5] = target: Dual specificity mitogen-activated protein kinase kinase 1 (Homo sapiens) (UniProt Q02750); conditions: at 10 µM
Dual specificity mitogen-activated protein kinase kinase 1 (Homo sapiens), sequence (Q02750 whole entry): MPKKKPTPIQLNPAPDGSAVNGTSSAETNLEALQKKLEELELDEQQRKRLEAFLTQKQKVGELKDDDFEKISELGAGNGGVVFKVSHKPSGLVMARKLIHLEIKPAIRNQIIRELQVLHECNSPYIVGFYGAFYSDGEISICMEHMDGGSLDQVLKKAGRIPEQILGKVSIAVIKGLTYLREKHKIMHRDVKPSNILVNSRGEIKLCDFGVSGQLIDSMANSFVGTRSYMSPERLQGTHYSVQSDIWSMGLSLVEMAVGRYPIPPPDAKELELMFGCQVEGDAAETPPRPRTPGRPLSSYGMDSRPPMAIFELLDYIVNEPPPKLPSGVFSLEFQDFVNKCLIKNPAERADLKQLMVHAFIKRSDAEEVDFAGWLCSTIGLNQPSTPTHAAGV

[6] = target: Maternal embryonic leucine zipper kinase (Homo sapiens) (UniProt Q14680); conditions: at 1 µM
Maternal embryonic leucine zipper kinase (Homo sapiens), sequence (Q14680 whole entry, looked up): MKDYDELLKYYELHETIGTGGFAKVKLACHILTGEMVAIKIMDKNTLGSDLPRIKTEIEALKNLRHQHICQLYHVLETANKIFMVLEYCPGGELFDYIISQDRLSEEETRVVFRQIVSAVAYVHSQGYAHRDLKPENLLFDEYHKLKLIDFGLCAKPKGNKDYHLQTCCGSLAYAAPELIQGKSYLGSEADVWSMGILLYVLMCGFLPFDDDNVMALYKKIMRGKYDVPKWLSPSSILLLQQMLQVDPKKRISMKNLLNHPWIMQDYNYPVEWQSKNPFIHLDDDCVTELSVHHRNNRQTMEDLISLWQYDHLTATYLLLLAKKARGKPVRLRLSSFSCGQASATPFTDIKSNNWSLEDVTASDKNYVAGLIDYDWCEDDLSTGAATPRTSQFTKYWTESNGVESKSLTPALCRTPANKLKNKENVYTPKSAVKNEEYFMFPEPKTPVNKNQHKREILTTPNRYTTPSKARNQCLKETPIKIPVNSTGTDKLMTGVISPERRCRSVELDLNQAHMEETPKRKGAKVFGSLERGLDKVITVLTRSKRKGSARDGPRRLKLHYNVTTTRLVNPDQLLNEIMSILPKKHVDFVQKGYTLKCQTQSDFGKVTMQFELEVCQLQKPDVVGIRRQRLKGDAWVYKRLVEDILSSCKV

[7] = target: Maternal embryonic leucine zipper kinase (Homo sapiens) (UniProt Q14680); conditions: at 10 µM
[8] = target: Misshapen-like kinase 1 (Homo sapiens) (UniProt Q8N4C8); conditions: at 1 µM
Misshapen-like kinase 1 (Homo sapiens), sequence (Q8N4C8 whole entry, looked up): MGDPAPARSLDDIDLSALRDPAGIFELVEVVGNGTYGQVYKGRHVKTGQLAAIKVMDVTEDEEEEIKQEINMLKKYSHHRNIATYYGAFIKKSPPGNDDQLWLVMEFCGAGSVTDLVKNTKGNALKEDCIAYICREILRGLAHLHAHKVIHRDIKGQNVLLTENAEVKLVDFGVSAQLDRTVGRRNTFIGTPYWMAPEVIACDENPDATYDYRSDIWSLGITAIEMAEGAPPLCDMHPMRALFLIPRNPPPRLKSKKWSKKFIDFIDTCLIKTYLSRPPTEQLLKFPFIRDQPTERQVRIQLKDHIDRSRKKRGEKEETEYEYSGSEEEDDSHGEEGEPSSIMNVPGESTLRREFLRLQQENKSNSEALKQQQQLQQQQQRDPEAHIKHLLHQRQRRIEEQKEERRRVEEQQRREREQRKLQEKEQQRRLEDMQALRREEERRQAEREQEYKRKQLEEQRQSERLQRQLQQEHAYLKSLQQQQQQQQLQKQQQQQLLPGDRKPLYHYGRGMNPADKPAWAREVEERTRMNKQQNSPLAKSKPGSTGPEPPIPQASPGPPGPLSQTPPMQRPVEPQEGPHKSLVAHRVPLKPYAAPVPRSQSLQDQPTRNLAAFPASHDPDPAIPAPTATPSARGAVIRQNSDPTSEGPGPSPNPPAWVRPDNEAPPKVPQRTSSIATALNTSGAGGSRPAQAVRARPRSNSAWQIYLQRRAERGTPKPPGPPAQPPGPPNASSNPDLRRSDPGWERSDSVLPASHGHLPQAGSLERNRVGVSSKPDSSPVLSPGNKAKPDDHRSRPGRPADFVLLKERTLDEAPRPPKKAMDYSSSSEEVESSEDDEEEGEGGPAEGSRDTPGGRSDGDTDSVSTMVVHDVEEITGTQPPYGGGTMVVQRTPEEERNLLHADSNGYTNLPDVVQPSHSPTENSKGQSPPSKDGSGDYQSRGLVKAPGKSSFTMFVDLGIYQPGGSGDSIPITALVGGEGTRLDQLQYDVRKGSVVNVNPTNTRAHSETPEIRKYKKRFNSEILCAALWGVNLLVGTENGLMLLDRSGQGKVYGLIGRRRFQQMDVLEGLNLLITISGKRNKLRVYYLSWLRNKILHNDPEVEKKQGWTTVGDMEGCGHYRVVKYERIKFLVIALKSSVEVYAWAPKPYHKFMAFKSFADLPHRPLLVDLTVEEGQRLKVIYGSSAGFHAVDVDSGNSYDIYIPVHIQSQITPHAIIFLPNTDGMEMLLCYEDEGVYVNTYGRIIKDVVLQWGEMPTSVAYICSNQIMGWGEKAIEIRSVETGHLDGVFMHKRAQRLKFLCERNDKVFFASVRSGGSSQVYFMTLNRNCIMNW

[9] = target: Misshapen-like kinase 1 (Homo sapiens) (UniProt Q8N4C8); conditions: at 10 µM
[10] = target: Dual specificity mitogen-activated protein kinase kinase 1 (Homo sapiens) (UniProt Q02750); conditions: at 1 µM

MAP kinase-activated protein kinase 3 (Homo sapiens), sequence (Q16644 whole entry, looked up): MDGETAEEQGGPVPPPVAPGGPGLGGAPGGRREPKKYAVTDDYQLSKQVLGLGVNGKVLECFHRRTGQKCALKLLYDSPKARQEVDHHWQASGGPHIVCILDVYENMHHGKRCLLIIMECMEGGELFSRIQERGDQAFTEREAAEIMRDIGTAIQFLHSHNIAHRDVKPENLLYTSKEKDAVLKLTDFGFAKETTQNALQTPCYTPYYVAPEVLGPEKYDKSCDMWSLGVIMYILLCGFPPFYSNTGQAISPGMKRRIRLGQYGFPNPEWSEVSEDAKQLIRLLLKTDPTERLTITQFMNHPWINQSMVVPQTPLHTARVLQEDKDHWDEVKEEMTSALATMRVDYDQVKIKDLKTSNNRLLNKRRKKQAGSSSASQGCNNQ
MAP kinase-activated protein kinase 2 (Homo sapiens), sequence (P49137 whole entry, looked up): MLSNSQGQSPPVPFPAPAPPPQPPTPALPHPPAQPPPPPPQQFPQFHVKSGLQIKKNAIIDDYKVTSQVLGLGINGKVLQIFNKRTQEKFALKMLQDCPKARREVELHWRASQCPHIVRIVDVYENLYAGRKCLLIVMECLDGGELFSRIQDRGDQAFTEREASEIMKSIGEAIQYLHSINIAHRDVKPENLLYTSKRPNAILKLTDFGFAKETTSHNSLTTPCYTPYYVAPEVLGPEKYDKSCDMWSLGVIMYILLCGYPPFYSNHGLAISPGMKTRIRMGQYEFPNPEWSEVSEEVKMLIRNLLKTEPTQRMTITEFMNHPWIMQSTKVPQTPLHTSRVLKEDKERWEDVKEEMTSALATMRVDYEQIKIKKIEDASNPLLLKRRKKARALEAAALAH

Structure (SMILES)	residual activity [1]	residual activity [2]	residual activity [3]	residual activity [4]	residual activity [5]	residual activity [6]	residual activity [7]	residual activity [8]	residual activity [9]	residual activity [10]
O=c1cc(N2CCOCC2)oc2c1ccc1ccccc12	87%	109%	93%	89%	92%	92%	91%	102%	110%	
Nc1n[nH]c2nc3ccccc3nc12		94%	75%	74%	85%	97%	70%			87%
O=C(O)/C=C/c1cc(Br)c(Br)c(Br)c1Br	79%	82%	104%	82%	65%	82%	80%	105%	87%	106%
O=C(NC(NC(=S)Nc1ccc(F)c([N+](=O)[O-])c1)C(Cl)(Cl)Cl)C(c1ccccc1)c1ccccc1 (stereo not given)	78%		96%	80%		76%	76%			
Cc1cc(C)c(/C=C2\C(=O)Nc3ccccc32)[nH]1	103%	101%	65%	20%	31%			71%	58%	41%
COc1cc2ncnc(Nc3cccc(Cl)c3)c2cc1OC	105%	65%		83%	71%	89%	59%		76%	114%
N#C/C(=C\c1ccc(O)c(O)c1)C(=O)NCc1ccccc1	77%		85%	88%		80%	72%		84%	
O=C1C(Cl)=C(N2C(=O)CCC2=O)C(=O)c2ccccc21	87%	100%	82%	81%	67%		70%			
O=C1Nc2ccc(Cl)cc2/C1=C/c1cc(Cl)c(O)c(Cl)c1	71%	61%	69%	35%	49%	60%	46%	35%	35%	99%
CC(C)c1nn(-c2c(Cl)cccc2Cl)c2nc(Cc3ccc(OCCO)cc3)[nH]c(=O)c12	89%	91%	80%	47%		65%	67%	97%	93%	82%
CC(C)(C)c1nc2c3ccc(F)cc3c3c(=O)[nH]ccc3c2[nH]1	62%		29%	14%	20%	2%	2%	81%	78%	66%
CC(C)[C@H](CO)Nc1nc(Nc2cc(N)cc(Cl)c2)c2ncn(C(C)C)c2n1	117%		92%	38%					73%	
COc1cc2nccc(Oc3ccc(NC(=S)NC(=O)c4ccccc4C)cc3)c2cc1OC	66%	56%	81%	75%	68%	98%	84%	77%	69%	86%
NCCNc1ncc(C(N)=O)c(Nc2cccc(C(F)(F)F)c2)n1	49%	72%	72%	30%	25%					73%
O=c1cc(N2CCNCC2)oc2c(-c3ccccc3)cccc12	85%	89%	82%	89%	89%	80%	78%	104%	99%	99%
Cn1sc(=O)n(Cc2ccccc2)c1=O	93%		76%	70%		88%	65%	96%	91%	96%
CCCC(=O)Oc1ccc2[nH]c(C(=O)c3cc4ccccc4[nH]3)cc2c1	87%	94%	80%	84%	100%	88%	87%	82%	82%	93%
Nc1ncnc2[nH]nc(Nc3ccc(F)cc3)c12	95%	112%		69%	23%		51%		48%	60%
CSc1nc(-c2ccc(F)cc2)c(-c2ccnc(NC(C)c3ccccc3)c2)[nH]1 (stereo not given)	98%		94%	76%		88%	61%		59%	
O=C(Nc1nc2ccccc2n1CCN1CCOCC1)c1cccc([N+](=O)[O-])c1		84%	80%	81%	81%	65%	45%			66%
CN([C@@H](Cc1ccc(OS(=O)(=O)c2cccc3cnccc23)cc1)C(=O)N1CCN(c2ccccc2)CC1)S(=O)(=O)c1cccc2cnccc12		78%	99%	98%						
O=C1NC(=O)c2c1c1c3ccccc3[nH]c1n1cncc21	89%	82%	25%	21%	67%	27%	10%	77%	45%	59%

Structure (SMILES)	residual activity [1]	residual activity [2]	residual activity [3]	residual activity [4]	residual activity [5]	residual activity [6]	residual activity [7]	residual activity [8]	residual activity [9]	residual activity [10]
O=C(c1ccccc1)c1ccc(N2CCOCC2)cc1O	89%	93%	93%	83%	90%	85%	65%	85%	60%	80%
O=C(CCCc1ccc(-c2ccccc2F)cc1)Nc1ccc(O)cc1	76%		102%	94%	111%	100%	77%	111%	102%	103%
NC(=O)Nc1sc(-c2ccc(F)cc2)cc1C(N)=O	83%	86%	57%	17%	34%	72%	24%	81%	47%	44%
O=C1NC(=O)C(c2c[nH]c3ccccc23)=C1c1c[nH]c2ccccc12	79%		81%	37%	7%	80%	27%		41%	34%
O=C1NC(=O)C(c2cn(CCCO)c3ncccc23)=C1c1cnccn1	93%	100%	81%	79%		78%	68%			
O=C(c1cc2cc(O)ccc2[nH]1)c1cc2cc(O)ccc2[nH]1	51%		40%	5%	26%	27%	3%	21%	4%	80%
CN(C)S(=O)(=O)c1ccc2c(c1)/C(=C/c1cc3c([nH]1)CCCC3)C(=O)N2	92%	92%	24%	17%	83%		95%	124%	97%	
Nc1ncnc2c1c(-c1ccc(Oc3ccccc3)cc1)cn2C1CCCC1	77%	84%	74%	54%	24%	72%	31%	93%	82%	48%
CCCCc1c(-c2ccc(OC)cc2)[nH]c2nccnc12	109%	109%	78%	76%	112%	74%	75%	104%		140%
O=C1Cc2c([nH]c3ccc([N+](=O)[O-])cc23)-c2ccccc2N1	50%	53%	34%	28%	129%	81%	64%	60%	36%	103%
COc1ccc(COc2ccc(Cc3cnc(N)nc3N)cc2OC)cc1				71%						
c1ccc(-c2cnc(Nc3ccc(OCCN4CCCC4)cc3)s2)cc1		104%				64%	20%	61%	12%	113%
CCCCc1c(-c2ccc(O)cc2)[nH]c2nccnc12			74%	38%		76%	72%	97%	86%	
Nc1nccc(-c2c(-c3ccc(F)cc3)ncn2C2CCNCC2)n1					119%	71%	27%			
COc1cc2nccc(Oc3ccc(NC(=O)Nc4cc(C)on4)c(Cl)c3)c2cc1OC		67%	99%		20%		80%	71%	21%	62%
CC(C)N(CCC(=O)c1ccc2ccccc2c1)Cc1ccccc1			73%	75%		75%	87%			
Nc1nc(Nc2ccc(S(N)(=O)=O)cc2)nn1C(=O)c1c(F)cccc1F					64%			107%	80%	73%
CCN(CC)CCNC(=O)c1c(C)[nH]c(/C=C2\C(=O)Nc3ccc(Cl)cc32)c1C			14%	3%	8%	8%	3%	9%	2%	21%
COc1ccc2c(c1)c(C1=C(c3c[nH]c4ccccc34)C(=O)NC1=O)cn2CCCN(C)C		135%	75%	53%	75%	54%	26%		61%	102%
Oc1cccc(-c2nc(N3CCOCC3)c3oc4ncccc4c3n2)c1						74%	88%			
NC(=O)c1ccc(-c2nc(-c3ccc4c(c3)OCCO4)c(-c3ccccn3)[nH]2)cc1			96%	89%		73%	70%			
COc1ccc(Cl)cc1NC(=O)Nc1cc(C)nc2ccccc12			86%	77%	86%	88%	89%			75%

Structure (SMILES)	residual activity [1]	residual activity [2]	residual activity [3]	residual activity [4]	residual activity [5]	residual activity [6]	residual activity [7]	residual activity [8]	residual activity [9]	residual activity [10]
O=C1Nc2ccccc2/C1=C\c1c(Cl)[nH]c2ccccc12		85%		74%		77%	30%			
N#Cc1c(NC(=O)c2cccc3ccccc23)sc2c1CCCC2		88%	100%	92%		87%	91%	95%	93%	
O=C1Cc2c([nH]c3ccc(Br)cc23)-c2ccccc2N1		89%	51%	12%	82%	89%	68%			
COc1ccc(CNC(=O)Nc2ncc([N+](=O)[O-])s2)cc1				76%						
N#C/C(=C1/Nc2ccccc2S1)c1ccnc(NCCc2cccnc2)n1		68%				74%	50%	96%	72%	
O=C(Nc1ccc(Cl)cc1)c1ccccc1NCc1ccncc1						75%				
COc1ccc(-c2cnc3c(-c4ccsc4)cnn3c2)cc1			91%	95%		80%	87%	89%	76%	
Cn1c2ccccc2c2c3c(c4c5ccccc5n(CCC#N)c4c21)CNC3=O		77%	4%	5%	34%	9%	4%	21%	16%	36%
O=c1c(-c2ccc(F)cc2)c(-c2ccncc2)[nH]n1-c1ccc(Cl)cc1					102%				55%	
Fc1ccc(-c2nc3n(c2-c2ccncc2)CCS3)cc1		100%				89%	82%	96%	67%	
COc1cc2c(cc1OC)-c1n[nH]c(Nc3cccc(F)c3)c1C2		99%	73%	48%		47%	11%	74%	42%	108%
CCOC(=O)c1c(C)[nH]c(/C=C2\C(=O)Nc3ccccc32)c1C		95%	89%	87%		77%	97%	86%	75%	
O=S(=O)(NCCNC/C=C/c1ccc(Br)cc1)c1cccc2cnccc12			76%	37%		45%	9%		75%	
O=S(=O)(c1cccc2cnccc12)N1CCCNCC1						75%	16%			
CCN1/C(=C/C(C)=O)Sc2ccc(OC)cc21			67%	65%						
CC(C)(C)n1nc(Cc2cccc3ccccc23)c2c(N)ncnc21		90%	91%	80%	63%	72%	30%	86%	26%	94%
NC(=O)c1cccc(-c2cc(Nc3ccc(OC(F)(F)F)cc3)ncn2)c1						74%	75%			
O=C1NC(=O)C(c2cn(CCCn3ccnc3)c3ccccc23)=C1Nc1ccccc1			77%	51%	39%				47%	104%
Nc1ncnc2c1cnn2-c1ccccc1		92%	89%	88%	79%	95%	73%		99%	
O=c1cc(N2CCOCC2)oc2c(-c3ccccc3)cccc12							72%			
